# According to publication PMC7862700, “An all-to-all approach to the identification of sequence-specific readers for epigenetic DNA modifications on cytosine”:
# Assays:
# Experiment in all cases: DAPPL (digital affinity profiling via proximity ligation, sequencing); 10 mM Tris-HCl pH 7.5, 50 mM NaCl, 1 mM DTT, 4% glycerol, room temperature, 30 min; GST-TFs on glutathione beads, 16-mer random dsDNA library, 0.1% formaldehyde crosslink after washing; high values mean tight binding
# FLI1 = target: T1, FLI1 (Homo sapiens, UniProt Q01543 1-452); conditions: protein: recombinant; tags: N-terminal GST; dsDNA, one strand shown
# T1 sequence: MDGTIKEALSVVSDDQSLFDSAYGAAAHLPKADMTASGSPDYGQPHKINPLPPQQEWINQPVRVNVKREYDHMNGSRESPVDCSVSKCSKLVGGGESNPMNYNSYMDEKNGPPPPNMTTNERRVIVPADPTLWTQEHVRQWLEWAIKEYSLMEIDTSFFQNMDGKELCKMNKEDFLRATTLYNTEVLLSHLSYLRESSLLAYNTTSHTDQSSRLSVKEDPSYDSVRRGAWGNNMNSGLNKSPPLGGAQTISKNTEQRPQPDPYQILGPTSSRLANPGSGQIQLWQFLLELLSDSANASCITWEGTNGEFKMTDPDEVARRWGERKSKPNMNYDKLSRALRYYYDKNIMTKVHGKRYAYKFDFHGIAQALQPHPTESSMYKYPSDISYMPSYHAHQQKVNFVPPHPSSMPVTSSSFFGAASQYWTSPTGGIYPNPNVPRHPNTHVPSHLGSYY
# How it was run: (§1)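 Sequencing on an Illumina NextSeq500 followed washing, crosslinking with 0.1% formaldehyde, proximity ligation (BsaI/T4 ligase, 1 h, 37 °C) and PCR amplification of pools that had been incubated for 30 min at room temperature with 200 nmole of a random double-stranded 16-mer DNA library in Tris/NaCl/DTT/glycerol buffer. Each pool held DNA-barcoded human transcription factors, expressed in yeast as GST fusions and captured on glutathione beads, plus a tag-only sample. Binding signal is a hexamer's read frequency for a factor divided by its frequency in the tag-only sample.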
# ELK1 = target: T2, ELK1 (Homo sapiens, UniProt P19419 1-428); conditions: protein: recombinant; tags: N-terminal GST; dsDNA, one strand shown
# T2 sequence: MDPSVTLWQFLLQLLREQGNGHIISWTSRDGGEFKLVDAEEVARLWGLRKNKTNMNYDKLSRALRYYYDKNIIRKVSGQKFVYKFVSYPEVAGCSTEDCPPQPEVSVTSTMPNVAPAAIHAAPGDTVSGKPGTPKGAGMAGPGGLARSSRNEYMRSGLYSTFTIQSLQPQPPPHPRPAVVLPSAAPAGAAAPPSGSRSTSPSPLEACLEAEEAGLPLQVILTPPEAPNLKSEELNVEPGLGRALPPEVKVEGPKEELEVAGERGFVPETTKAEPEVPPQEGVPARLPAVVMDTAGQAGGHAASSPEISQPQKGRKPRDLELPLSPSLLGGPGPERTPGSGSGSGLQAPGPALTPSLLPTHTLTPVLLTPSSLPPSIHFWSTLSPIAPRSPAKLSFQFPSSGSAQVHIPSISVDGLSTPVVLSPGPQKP
# How it was run: as §1
# GABPA = target: T3, GABPA (Homo sapiens, UniProt Q06546 1-454); conditions: protein: recombinant; tags: N-terminal GST; dsDNA, one strand shown
# T3 sequence: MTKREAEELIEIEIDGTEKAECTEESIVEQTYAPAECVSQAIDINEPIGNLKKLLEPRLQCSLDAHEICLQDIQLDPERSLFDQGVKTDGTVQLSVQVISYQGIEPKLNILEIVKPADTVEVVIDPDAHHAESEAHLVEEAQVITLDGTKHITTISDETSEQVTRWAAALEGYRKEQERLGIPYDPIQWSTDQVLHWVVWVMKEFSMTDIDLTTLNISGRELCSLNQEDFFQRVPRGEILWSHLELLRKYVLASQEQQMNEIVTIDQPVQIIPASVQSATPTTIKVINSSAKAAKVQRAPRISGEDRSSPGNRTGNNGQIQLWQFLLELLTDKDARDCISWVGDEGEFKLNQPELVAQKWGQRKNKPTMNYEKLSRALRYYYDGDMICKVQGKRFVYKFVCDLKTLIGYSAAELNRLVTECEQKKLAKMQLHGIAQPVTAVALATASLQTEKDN
# How it was run: as §1
# ERG = target: T4, ERG (Homo sapiens, UniProt P11308 1-479); conditions: protein: recombinant; tags: N-terminal GST; dsDNA, one strand shown
# T4 sequence: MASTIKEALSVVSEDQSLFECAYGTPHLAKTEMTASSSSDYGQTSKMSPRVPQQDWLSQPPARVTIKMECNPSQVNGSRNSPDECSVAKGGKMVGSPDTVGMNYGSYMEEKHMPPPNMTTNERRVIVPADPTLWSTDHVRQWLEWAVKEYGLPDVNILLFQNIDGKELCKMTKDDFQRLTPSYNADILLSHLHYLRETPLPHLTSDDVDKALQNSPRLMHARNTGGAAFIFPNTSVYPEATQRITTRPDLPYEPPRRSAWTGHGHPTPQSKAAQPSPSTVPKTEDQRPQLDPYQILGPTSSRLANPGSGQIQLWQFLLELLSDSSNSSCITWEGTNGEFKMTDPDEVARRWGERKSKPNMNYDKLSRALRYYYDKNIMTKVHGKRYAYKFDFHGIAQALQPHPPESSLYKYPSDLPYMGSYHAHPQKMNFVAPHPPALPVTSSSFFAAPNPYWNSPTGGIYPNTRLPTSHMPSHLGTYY
# How it was run: as §1
# ELF1 = ELF1 (Homo sapiens, UniProt P32519 1-619); conditions: protein: recombinant; tags: N-terminal GST; dsDNA, one strand shown
# Chain of ELF1 (P32519 whole entry): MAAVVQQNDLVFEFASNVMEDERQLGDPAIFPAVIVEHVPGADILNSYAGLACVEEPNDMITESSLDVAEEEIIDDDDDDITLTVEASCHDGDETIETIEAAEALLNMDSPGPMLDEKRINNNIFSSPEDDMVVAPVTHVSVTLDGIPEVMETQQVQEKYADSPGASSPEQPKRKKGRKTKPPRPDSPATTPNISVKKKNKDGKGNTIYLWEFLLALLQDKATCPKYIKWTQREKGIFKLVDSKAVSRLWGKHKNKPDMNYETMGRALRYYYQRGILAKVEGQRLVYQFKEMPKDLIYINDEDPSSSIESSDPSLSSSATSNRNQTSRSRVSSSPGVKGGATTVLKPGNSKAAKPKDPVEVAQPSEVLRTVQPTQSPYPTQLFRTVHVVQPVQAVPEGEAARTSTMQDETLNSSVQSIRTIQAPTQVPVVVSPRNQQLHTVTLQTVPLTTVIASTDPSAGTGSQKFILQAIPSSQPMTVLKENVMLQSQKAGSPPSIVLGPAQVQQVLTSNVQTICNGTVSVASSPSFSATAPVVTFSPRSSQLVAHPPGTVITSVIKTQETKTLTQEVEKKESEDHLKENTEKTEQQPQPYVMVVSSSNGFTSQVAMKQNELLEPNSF
# How it was run: as §1
# EHF = target: T5, EHF (Homo sapiens, UniProt Q9NZC4 1-300); conditions: protein: recombinant; tags: N-terminal GST; dsDNA, one strand shown
# T5 sequence: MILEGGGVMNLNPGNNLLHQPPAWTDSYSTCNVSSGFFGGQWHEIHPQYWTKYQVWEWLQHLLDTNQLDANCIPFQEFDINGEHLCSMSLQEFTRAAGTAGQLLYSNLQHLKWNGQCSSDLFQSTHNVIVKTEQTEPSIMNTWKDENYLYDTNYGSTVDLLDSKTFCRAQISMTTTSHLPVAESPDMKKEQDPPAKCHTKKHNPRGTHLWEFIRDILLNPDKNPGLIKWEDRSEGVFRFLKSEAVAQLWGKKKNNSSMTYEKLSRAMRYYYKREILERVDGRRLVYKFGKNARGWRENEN
# How it was run: as §1
# SPI1 = SPI1 (Homo sapiens, UniProt P17947 1-270); conditions: protein: recombinant; tags: N-terminal GST; dsDNA, one strand shown
# How it was run: as §1
# SPIB = SPIB (Homo sapiens, UniProt Q01892 1-262); conditions: protein: recombinant; tags: N-terminal GST; dsDNA, one strand shown
# Chain of SPIB (Q01892 whole entry): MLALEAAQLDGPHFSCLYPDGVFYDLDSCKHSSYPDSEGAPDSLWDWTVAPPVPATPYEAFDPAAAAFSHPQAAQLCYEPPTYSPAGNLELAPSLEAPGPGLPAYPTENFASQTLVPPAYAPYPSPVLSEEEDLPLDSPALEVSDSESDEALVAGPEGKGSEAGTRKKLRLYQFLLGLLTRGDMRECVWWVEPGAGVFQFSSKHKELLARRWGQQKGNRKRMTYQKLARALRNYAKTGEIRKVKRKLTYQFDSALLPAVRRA
# How it was run: as §1
# ELK3 = target: T6, ELK3 (Homo sapiens, UniProt P41970 1-407); conditions: protein: recombinant; tags: N-terminal GST; dsDNA, one strand shown
# T6 sequence: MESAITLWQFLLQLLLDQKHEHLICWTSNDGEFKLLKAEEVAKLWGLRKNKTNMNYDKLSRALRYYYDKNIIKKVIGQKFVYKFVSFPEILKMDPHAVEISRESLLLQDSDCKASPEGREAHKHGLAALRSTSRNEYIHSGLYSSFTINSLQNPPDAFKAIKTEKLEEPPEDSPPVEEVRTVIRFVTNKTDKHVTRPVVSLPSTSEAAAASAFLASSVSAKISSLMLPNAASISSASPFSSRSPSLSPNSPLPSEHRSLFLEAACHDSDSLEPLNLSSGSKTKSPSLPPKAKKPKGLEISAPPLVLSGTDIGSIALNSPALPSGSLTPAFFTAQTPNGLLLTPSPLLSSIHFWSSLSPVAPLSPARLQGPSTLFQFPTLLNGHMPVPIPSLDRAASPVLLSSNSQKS
# How it was run: as §1
# FEV = target: T7, FEV (Homo sapiens, UniProt Q99581 1-238); conditions: protein: recombinant; tags: N-terminal GST; dsDNA, one strand shown
# T7 sequence: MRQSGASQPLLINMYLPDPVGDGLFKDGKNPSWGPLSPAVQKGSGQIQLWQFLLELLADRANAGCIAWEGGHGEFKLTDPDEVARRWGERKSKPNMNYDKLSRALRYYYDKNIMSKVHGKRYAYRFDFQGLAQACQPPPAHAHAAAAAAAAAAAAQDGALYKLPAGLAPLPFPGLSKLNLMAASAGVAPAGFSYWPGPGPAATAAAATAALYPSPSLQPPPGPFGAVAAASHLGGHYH
# How it was run: as §1
# ETV5 = ETV5 (Homo sapiens, UniProt P41161 1-510); conditions: protein: recombinant; tags: N-terminal GST; dsDNA, one strand shown
# Chain of ETV5 (P41161 whole entry): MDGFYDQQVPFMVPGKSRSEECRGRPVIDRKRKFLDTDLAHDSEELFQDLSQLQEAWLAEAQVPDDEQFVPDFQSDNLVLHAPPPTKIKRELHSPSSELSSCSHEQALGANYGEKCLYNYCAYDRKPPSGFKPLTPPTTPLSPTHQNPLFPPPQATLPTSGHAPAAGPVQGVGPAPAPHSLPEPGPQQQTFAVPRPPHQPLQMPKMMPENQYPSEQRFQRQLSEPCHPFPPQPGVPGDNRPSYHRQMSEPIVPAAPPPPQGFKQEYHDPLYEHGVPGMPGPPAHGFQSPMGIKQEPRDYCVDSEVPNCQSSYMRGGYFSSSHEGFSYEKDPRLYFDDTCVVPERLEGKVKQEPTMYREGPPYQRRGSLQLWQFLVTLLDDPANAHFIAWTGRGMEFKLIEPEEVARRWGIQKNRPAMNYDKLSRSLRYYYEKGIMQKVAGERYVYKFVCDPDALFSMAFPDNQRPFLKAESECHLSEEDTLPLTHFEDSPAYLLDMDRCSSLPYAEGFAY
# How it was run: as §1
# HSF1 = HSF1 (Homo sapiens, UniProt Q00613 1-529); conditions: protein: recombinant; tags: N-terminal GST; chain copies: 3; dsDNA, one strand shown
# Chain of HSF1 (Q00613 whole entry): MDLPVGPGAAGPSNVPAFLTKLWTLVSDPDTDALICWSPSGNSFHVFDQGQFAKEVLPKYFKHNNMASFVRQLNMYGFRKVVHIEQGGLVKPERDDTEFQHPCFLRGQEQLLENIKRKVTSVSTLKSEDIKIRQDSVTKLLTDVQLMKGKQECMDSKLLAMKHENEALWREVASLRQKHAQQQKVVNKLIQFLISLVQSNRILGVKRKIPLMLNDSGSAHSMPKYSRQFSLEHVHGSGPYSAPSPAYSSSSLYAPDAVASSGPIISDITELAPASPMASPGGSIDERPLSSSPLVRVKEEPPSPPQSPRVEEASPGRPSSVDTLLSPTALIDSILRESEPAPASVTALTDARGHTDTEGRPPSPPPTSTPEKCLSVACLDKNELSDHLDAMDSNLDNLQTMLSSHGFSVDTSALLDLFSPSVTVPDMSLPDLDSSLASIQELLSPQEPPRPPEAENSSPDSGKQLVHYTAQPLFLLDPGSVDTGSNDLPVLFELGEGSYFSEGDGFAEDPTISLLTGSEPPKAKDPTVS
# How it was run: as §1
# SPIC = target: T8, SPIC (Homo sapiens, UniProt Q8N5J4 1-248); conditions: protein: recombinant; tags: N-terminal GST; dsDNA, one strand shown
# T8 sequence: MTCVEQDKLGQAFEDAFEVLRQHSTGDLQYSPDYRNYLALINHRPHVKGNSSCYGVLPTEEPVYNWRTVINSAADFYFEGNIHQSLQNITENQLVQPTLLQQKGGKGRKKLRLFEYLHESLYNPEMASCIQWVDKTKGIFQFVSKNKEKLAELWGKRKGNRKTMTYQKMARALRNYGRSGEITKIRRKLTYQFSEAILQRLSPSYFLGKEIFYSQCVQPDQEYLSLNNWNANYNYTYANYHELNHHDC
# How it was run: as §1
# ELF4 = ELF4 (Homo sapiens, UniProt Q99607 1-663); conditions: protein: recombinant; tags: N-terminal GST; dsDNA, one strand shown
# Chain of ELF4 (Q99607 whole entry): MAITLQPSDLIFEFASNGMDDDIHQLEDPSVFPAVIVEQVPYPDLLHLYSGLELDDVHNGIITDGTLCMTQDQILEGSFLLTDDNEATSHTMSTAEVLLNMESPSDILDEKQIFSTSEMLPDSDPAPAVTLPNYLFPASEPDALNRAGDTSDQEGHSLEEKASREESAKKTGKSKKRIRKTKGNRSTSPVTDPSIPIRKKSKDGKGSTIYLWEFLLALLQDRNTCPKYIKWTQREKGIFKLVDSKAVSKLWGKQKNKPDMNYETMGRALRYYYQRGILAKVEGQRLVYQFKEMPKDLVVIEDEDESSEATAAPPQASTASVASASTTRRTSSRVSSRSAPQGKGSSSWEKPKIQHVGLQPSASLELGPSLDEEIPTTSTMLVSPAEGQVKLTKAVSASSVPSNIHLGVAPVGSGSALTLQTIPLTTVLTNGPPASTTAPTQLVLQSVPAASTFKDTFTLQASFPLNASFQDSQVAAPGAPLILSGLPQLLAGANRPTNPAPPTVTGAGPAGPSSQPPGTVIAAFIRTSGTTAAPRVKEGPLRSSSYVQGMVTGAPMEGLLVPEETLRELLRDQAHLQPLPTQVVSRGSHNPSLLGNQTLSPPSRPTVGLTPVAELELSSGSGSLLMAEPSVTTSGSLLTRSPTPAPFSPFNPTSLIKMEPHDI
# How it was run: as §1
# ELK4 = target: T9, ELK4 (Homo sapiens, UniProt P28324-2 1-405); conditions: protein: recombinant; tags: N-terminal GST; dsDNA, one strand shown
# T9 sequence: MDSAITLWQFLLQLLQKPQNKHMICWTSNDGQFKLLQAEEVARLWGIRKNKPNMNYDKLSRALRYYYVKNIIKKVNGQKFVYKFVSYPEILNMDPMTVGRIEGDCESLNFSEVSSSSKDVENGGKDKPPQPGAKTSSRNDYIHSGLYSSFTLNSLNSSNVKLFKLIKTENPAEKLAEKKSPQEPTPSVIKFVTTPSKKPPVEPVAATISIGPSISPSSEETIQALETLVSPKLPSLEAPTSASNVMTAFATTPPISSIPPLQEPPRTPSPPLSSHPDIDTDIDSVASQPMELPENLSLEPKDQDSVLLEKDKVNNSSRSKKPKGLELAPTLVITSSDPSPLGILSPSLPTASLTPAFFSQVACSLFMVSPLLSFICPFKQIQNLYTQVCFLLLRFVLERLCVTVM
# How it was run: as §1
# ETV2 = target: T10, ETV2 (Homo sapiens, UniProt O00321 1-342); conditions: protein: recombinant; tags: N-terminal GST; dsDNA, one strand shown
# T10 sequence: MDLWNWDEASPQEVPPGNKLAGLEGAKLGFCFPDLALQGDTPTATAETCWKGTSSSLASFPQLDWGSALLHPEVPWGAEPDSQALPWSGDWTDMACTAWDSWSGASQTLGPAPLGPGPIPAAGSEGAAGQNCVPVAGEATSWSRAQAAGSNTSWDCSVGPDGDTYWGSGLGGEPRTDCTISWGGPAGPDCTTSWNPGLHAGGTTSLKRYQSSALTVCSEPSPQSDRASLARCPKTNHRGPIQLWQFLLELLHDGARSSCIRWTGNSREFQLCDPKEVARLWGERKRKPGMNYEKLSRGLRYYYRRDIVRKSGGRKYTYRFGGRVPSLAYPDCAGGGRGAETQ
# How it was run: as §1
# ELF3 = target: T11, ELF3 (Homo sapiens, UniProt P78545 1-371); conditions: protein: recombinant; tags: N-terminal GST; dsDNA, one strand shown
# T11 sequence: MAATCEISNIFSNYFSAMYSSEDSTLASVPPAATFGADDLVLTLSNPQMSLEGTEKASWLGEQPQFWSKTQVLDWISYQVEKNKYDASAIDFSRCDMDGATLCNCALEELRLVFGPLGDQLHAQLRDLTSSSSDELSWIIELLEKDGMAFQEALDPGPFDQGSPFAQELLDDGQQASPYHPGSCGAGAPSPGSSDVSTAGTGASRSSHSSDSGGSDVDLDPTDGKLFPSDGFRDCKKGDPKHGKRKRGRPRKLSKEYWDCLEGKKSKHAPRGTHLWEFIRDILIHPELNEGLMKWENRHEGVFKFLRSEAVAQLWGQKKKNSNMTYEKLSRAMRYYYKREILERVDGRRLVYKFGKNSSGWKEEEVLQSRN
# How it was run: as §1
# CRX = CRX (Homo sapiens, UniProt O43186 1-299); conditions: protein: recombinant; tags: N-terminal GST; dsDNA, one strand shown
# Chain of CRX (O43186 whole entry): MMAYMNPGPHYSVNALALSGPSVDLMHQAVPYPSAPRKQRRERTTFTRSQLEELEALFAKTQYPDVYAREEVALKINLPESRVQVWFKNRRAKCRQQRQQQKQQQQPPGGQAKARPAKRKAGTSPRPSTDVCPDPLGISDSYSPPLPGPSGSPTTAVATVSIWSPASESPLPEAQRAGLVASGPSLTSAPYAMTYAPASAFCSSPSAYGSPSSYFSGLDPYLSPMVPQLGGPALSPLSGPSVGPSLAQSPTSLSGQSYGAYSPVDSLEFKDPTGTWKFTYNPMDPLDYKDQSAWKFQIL
# How it was run: as §1
# ETV1 = ETV1 (Homo sapiens, UniProt P50549 1-477); conditions: protein: recombinant; tags: N-terminal GST; dsDNA, one strand shown
# Chain of ETV1 (P50549 whole entry): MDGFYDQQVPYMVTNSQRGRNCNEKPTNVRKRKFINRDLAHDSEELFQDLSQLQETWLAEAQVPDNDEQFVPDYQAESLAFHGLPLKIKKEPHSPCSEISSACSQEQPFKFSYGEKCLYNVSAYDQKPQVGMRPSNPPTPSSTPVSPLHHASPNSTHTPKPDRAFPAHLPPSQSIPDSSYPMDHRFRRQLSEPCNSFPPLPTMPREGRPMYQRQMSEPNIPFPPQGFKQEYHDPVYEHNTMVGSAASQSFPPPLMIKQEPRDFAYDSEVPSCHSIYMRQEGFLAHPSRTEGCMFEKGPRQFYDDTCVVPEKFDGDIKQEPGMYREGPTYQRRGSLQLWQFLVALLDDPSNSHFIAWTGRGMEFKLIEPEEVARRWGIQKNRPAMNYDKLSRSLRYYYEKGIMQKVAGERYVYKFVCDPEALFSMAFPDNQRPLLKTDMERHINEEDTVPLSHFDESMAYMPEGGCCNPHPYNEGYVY
# How it was run: as §1
sequence,measurement,setting,value
ATCTTA,binding signal,FLI1,"1.15 fold enrichment (6-mer frequency, TF over GST control)"
same,binding signal,ELK1,"1.07 fold enrichment (6-mer frequency, TF over GST control)"
same,binding signal,GABPA,"1.1 fold enrichment (6-mer frequency, TF over GST control)"
same,binding signal,ERG,"1.09 fold enrichment (6-mer frequency, TF over GST control)"
same,binding signal,ELF1,"1.15 fold enrichment (6-mer frequency, TF over GST control)"
same,binding signal,EHF,"1.04 fold enrichment (6-mer frequency, TF over GST control)"
same,binding signal,SPI1,"1.01 fold enrichment (6-mer frequency, TF over GST control)"
same,binding signal,SPIB,"1.03 fold enrichment (6-mer frequency, TF over GST control)"
same,binding signal,ELK3,"1.11 fold enrichment (6-mer frequency, TF over GST control)"
same,binding signal,FEV,"1.1 fold enrichment (6-mer frequency, TF over GST control)"
same,binding signal,ETV5,"1.1 fold enrichment (6-mer frequency, TF over GST control)"
same,binding signal,HSF1,"1.47 fold enrichment (6-mer frequency, TF over GST control)"
same,binding signal,SPIC,"1.05 fold enrichment (6-mer frequency, TF over GST control)"
same,binding signal,ELF4,"1.1 fold enrichment (6-mer frequency, TF over GST control)"
same,binding signal,ELK4,"1.18 fold enrichment (6-mer frequency, TF over GST control)"
same,binding signal,ETV2,"1.12 fold enrichment (6-mer frequency, TF over GST control)"
same,binding signal,ELF3,"1.12 fold enrichment (6-mer frequency, TF over GST control)"
same,binding signal,CRX,"2.11 fold enrichment (6-mer frequency, TF over GST control)"
same,binding signal,ETV1,"1.12 fold enrichment (6-mer frequency, TF over GST control)"
